Results filed as inconclusive are left out. Entries that show only a call come without a potency. Active and inactive are the calls of the source. The call rests on the fitted dose curve; in most records, active means well fitted inhibition curve with a large enough effect; inconclusive means small, poorly fitted or top-dose-only effect; inactive means no such curve, though single readings can be large or run the other way.
Columns and labels:
[1] = target: Retinal dehydrogenase 2 (Homo sapiens) (UniProt O94788); test: qHTS for Inhibitors of the Aldehyde Dehydrogenase Family (ALDH1A2) Confirmation screens (AID 2061314); further: nearly all actives have a fitted effect of over 65% in size; further: potency means the concentration at half of the fitted maximal effect
[2] = target: Retinaldehyde dehydrogenase 3 (Homo sapiens) (UniProt P47895); test: qHTS for Inhibitors of the Aldehyde Dehydrogenase Family (ALDH1A3) Primary screen (AID 2061315)

| Structure (SMILES) | Potency [1] | Potency [2] |
| --- | --- | --- |
| COc1ccc(S(=O)(=O)N2CCOC[C@H](Oc3ccc(C(F)(F)F)cc3)C2)cc1 | inactive |  |
| Cc1cccc(C(=O)N2CCCC(N3CCN(c4cccc(C(F)(F)F)c4)CC3)C2)c1 (stereo not drawn) | inactive |  |
| Cn1cc(S(=O)(=O)N2CCCCC2)cc1C(=O)Nc1ccc(OC(F)(F)F)cc1 | inactive |  |
| O=c1cc2nc(-c3ccccc3)nc(SCc3cccc(Br)c3)n2[nH]1 | inactive |  |
| COc1cc(OC)cc(C(=O)NCCc2csc3nc(-c4ccccc4F)nn23)c1 | inactive |  |
| CC(=O)c1ccc(NC(=O)CCc2c(C)nn(-c3ccc4nnc(C)n4n3)c2C)cc1 | inactive |  |
| CCOc1ccccc1NC(=O)c1cnc(N2CCOCC2)c2ccccc12 | inactive |  |
| CC(C)CN1C(=O)CO[C@H](c2ccc(NS(=O)(=O)c3cccc(F)c3)cc2)[C@H]1CO | inactive |  |
| Cc1ccc2cccc(NC(=O)COc3ccccc3[N+](=O)[O-])c2n1 | inactive |  |
| COc1ccc(S(=O)(=O)N2CCCCC2)cc1C(=O)Nc1cccc(C(F)(F)F)c1 | inactive |  |
| COc1cccc(-c2nnc(-c3ccccc3NC(=O)c3cccc(C(F)(F)F)c3)o2)c1 | inactive |  |
| Nc1c(-c2ccncc2)cc[nH]c1=O | 0.634 µM (active) | inactive |
| CCCCOc1ccc(C(=O)N(Cc2ccc(N(C)C)cc2)Cc2ccco2)cc1 | inactive |  |
| O=S(=O)(NCCn1cc(-c2cncnc2)nn1)c1ccc(Cl)cc1 | inactive |  |
| COC(=O)c1cc(C)nc2c1c(=O)nc(SCc1ccccc1C)n2C1CC1 | inactive |  |
| CCOc1ccccc1NC(=O)CN(C)S(=O)(=O)c1ccc(C(=O)N2CCOCC2)s1 | inactive |  |
| O=C(CN(Cc1cccc2ccccc12)C1CC1)Nc1ccc(N2CCOCC2)cc1 | 11.3 µM (active) | inactive |
| Cc1cc(C)n2nc(CNS(=O)(=O)c3cccc(Cl)c3)nc2n1 | inactive |  |
| O=C(NCC(=O)N1CCOCC1)c1ccc(-c2cccc(C(F)(F)F)c2)cc1 | inactive |  |
| CCC(=O)N(C1CCOCC1)C1CCN(S(=O)(=O)c2ccc(C(F)(F)F)cc2)CC1 | inactive |  |
| COc1ccc(N(C)C(=O)c2cn(C)c(=O)c3cc(OC)c(OC)cc23)cc1 | inactive |  |

| Structure (SMILES) | Potency [1] | Potency [2] |
| --- | --- | --- |
| COc1ccc(C(=O)Nc2ccc(-c3cc(C(F)(F)F)nn3-c3ccccc3)cc2)cc1OC | inactive |  |
| CCCCOc1cccc(C(=O)Nc2cc(NC(=O)c3ccco3)ccc2OC)c1 | inactive |  |
| COc1ccccc1C(=O)Nc1ccc(-c2cc(C(F)(F)F)nn2-c2ccccc2)cc1 | inactive |  |
| Cc1ccc(S(=O)(=O)NC[C@H]2O[C@@H](CC(=O)NCCN3CCOCC3)[C@H](O)[C@@H]2O)cc1 | inactive |  |
| COc1cccc(-c2ccc(C(=O)N3CCC(N[S+](=O)([O-])CCC(F)(F)F)CC3)cc2)c1 | inactive |  |
| CC(C)Cn1c(=O)c(C(=O)NCc2cccs2)nc2cccnc21 | inactive |  |
| COc1ccccc1CCNc1ncnc2c1nnn2C | inactive |  |
| CNC(=O)c1cc(C)nc2onc(C3CCCN3C(=O)c3ccccc3)c12 (stereo not drawn) | inactive |  |
| O=C(c1n[nH]c2ccccc12)N1CCCC(Cc2noc(-c3cnccn3)n2)C1 (stereo not drawn) | inactive |  |
| COc1ccc(S(=O)(=O)NCC(c2ccc(N(C)C)cc2)N2CCOCC2)cc1 (stereo not drawn) | inactive |  |
| Cn1cnc(S(=O)(=O)N2CCC(C(=O)Nc3ccc(OC(F)(F)F)cc3)CC2)c1 | inactive |  |
| COc1ccc(CN2CC(O)CN([S+](=O)([O-])c3ccc(F)cc3)CC2=O)cc1 (stereo not drawn) | inactive |  |
| COc1ccc(OC)c(CNC(=O)C2CCCCN2S(=O)(=O)c2ccc(F)cc2)c1 (stereo not drawn) | inactive |  |
| CCOc1ccc(-c2cc(C(=O)NC(C)c3ccccc3)c3ccccc3n2)cc1 (stereo not drawn) | inactive |  |
| CC(C)OCCCn1c(SCc2ccccc2Cl)nc2c(sc3ccccc32)c1=O | inactive |  |
| COc1ccc(N2CCN(C(=O)c3cc(NS(=O)(=O)c4ccc(F)cc4)ccn3)CC2)cc1 | inactive |  |
| COc1ccc(-c2cc(C(=O)NCCc3ccc(OC)c(OC)c3)c3ccccc3n2)cc1 | inactive |  |
| Cc1nn(-c2ccc3nncn3n2)c(C)c1CCC(=O)Nc1ccc(OC(F)(F)F)cc1 | inactive |  |
| O=C(NCC(=O)N1CCOCC1)c1cccc(-c2ccc(C(F)(F)F)cc2)c1 | inactive |  |
| Cc1ccc(NS(=O)(=O)c2cc3c(cc2C)NC(=O)CO3)cc1C |  | inactive |

Source: PubChem BioAssay (NCATS)
